Holding throughout (assay): NCI-60 one-dose screen, 48 h (100 = growth as untreated, 0 = no growth, -100 = all killed)
Conditions in all cases: 10 µM unless noted

In experiment [1] the test system is BT-549 breast.
Experiment [2] has as its system MDA-MB-435 melanoma.
Experiment [3] relates to SW-620 colon.
Experiment [4] concerns HCT-116 colon.
The subject of experiment [5] is HCC-2998 colon.
Experiment [6] concerns KM12 colon.
For experiment [7], the system named is MCF7 breast.

This is part of a sample that, as a whole, favours compounds with a hit. Of some 83,000 tested, about 20% had one in any assay.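 Percent growth is the endpoint: 0 to 100 indicates growth inhibition (40 means 60% inhibition), 0 means no net growth, and negative values indicate cell death.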 A number with no mark means an inactive call. Active and inactive are the calls of the source. The calls were made as follows: active = growth percent below 10; inactive = the rest.

With `Cn1ccnc1C(=O)/C=C/c1ccc(NC(=O)Nc2ccc(F)cc2)cc1`, the growth was 30.1% in experiment [1]; 35.4% in experiment [2]; 42.1% in experiment [3]; 17.1% in experiment [4]; 29.8% in experiment [5]; 36.5% in experiment [6].
On to `COc1cc(/C=C/C(=O)c2cc(OC)c(OC)c(OC)c2)ccc1OCc1ccc(F)cc1`, for which the growth in experiment [1] is 8.09% (active); in experiment [2], 52.9%; in experiment [3], 16.9%; in experiment [4], 5.57% (active); in experiment [5] it was 40.2%; in experiment [6] it was 19%.
For `Cn1cc(-c2cc(N)n3nc(-c4cn(C)c5ccc(Cl)cc45)cc3n2)c2cc(Cl)ccc21`, the growth in experiment [1] is 117%; in experiment [2] it was 16.5%; in experiment [3], 14.6%; in experiment [4], 75.5%; in experiment [5], 98.4%; in experiment [6], 60.1%.
Take `COC(=O)c1ccc(NC(=S)N2CCc3ccc([N+](=O)[O-])cc3C2)cc1O`: the growth in experiment [1] was 101%; in experiment [2], 111%; in experiment [3], 110%; in experiment [4], 117%; in experiment [5], 110%; in experiment [6], 103%.
Consider `CC(C)NC(=O)c1cc(-c2ccc(NC(=O)Nc3ccc(N4CCOCC4)c(C(F)(F)F)c3)cc2)nc2cccnc12`, for which the growth is 66.7% in experiment [1]; 67.9% in experiment [2]; 79.7% in experiment [3]; 63.9% in experiment [4]; 106% in experiment [5].
As to `O=C(CCN1C(=O)/C(=C/c2ccccc2F)SC1=S)N1CCOCC1`, the growth was 108% in experiment [1]; 80.8% in experiment [2]; 58.8% in experiment [3]; 81.9% in experiment [4]; 115% in experiment [5]; 80.8% in experiment [6].
As to `O=C(c1ccc(O)cc1)C1[C@H](c2ccc(Cl)cc2)[C@@H](c2ccccc2)NC12C(=O)Nc1ccc(Cl)cc12` (stereo partly specified), the growth in experiment [1] is 77.3%; in experiment [2], 39.6%; in experiment [3], 40.5%; in experiment [4], 14.5%; in experiment [5], 18%; in experiment [6], 24.4%.
On to `Cc1c(Nc2nnc(SCC(=O)Nc3sc4c(c3C#N)CCCC4)s2)c(=O)n(-c2ccccc2)n1C`, for which the growth is 113% in experiment [1]; 104% in experiment [2]; 103% in experiment [3]; 102% in experiment [4]; 115% in experiment [5]; 98% in experiment [6].
For `C/C(=N\NC(N)=O)c1c(O)sc(=O)[nH]c1=O`, the growth was 95.3% in experiment [1]; 104% in experiment [2]; 97.5% in experiment [3]; 91% in experiment [4]; 110% in experiment [5]; 100% in experiment [6].
As for `O=C(N/N=C/c1ccc([N+](=O)[O-])o1)c1[nH]c2ccc(Br)cc2c1-c1ccccc1`, the growth in experiment [1] was -32.1% (active); in experiment [2], -40.8% (active); in experiment [3], 10.5%; in experiment [4] it was -8.73% (active); in experiment [5] it was 2.07% (active); in experiment [6], 15.3%.
With `N#Cc1ccc(/C=N/NC(=O)c2[nH]c3ccc(Br)cc3c2-c2ccccc2)s1`, the growth is -11.4% (active) in experiment [1]; 1.78% (active) in experiment [2]; 22.9% in experiment [3]; -18.9% (active) in experiment [4]; 21.8% in experiment [5]; 11% in experiment [6].
`CC(=O)Oc1ccccc1C(=O)Nc1cc(C(C)C)ccc1C`: the growth in experiment [1] is 37.5%; in experiment [2], 11.1%; in experiment [3] it was 23.8%; in experiment [4], 11.3%; in experiment [5], 20.5%; in experiment [6], 11.1%.
With `CN(C)CCCNc1c2ccc(Cl)cc2nc2c1oc1ccc(Cl)cc12`, the growth in experiment [1] is 79.9%; in experiment [2], -74.3% (active); in experiment [3], -79% (active); in experiment [4] it was -93.7% (active); in experiment [5], -85.1% (active); in experiment [6], -56.3% (active).
For the compound `CN(C)CCCOc1c2ccccc2nc2c1oc1ccc(Cl)cc12`, the growth was 19.2% in experiment [1]; -19.8% (active) in experiment [2]; -3.7% (active) in experiment [3]; 10.9% in experiment [4]; 11.1% in experiment [5]; 1.62% (active) in experiment [6].
Take `CCOC(=O)c1csc(NC(=O)CSc2nc3sc4c(c3c(=O)n2-c2ccc(Cl)cc2)CCCC4)n1`: the growth in experiment [1] was 99%; in experiment [2] it was 93.6%; in experiment [3] it was 103%; in experiment [4] it was 105%; in experiment [5], 121%; in experiment [6], 109%.
Take `Clc1ccc2c(NCCCn3ccnc3)c3oc4ccccc4c3nc2c1`: the growth in experiment [1] was 81.2%; in experiment [2] it was 32.2%; in experiment [3], 21.5%; in experiment [4], 14%; in experiment [5], 40.8%; in experiment [6] it was 30.1%.
With `Clc1ccc2oc3c(NCCCN4CCOCC4)c4ccccc4nc3c2c1`, the growth in experiment [1] is 67.8%; in experiment [2], 22%; in experiment [3], 15%; in experiment [4], 14.8%; in experiment [5] it was 28.9%; in experiment [6] it was 26.5%.
Regarding `COc1ccc(COc2ccc(/C=C3/C(=O)Nc4cc(Cl)ccc43)cc2)cc1`, the growth in experiment [1] is 102%; in experiment [2] it was 97.6%; in experiment [3], 95.7%; in experiment [4] it was 101%; in experiment [5], 100%; in experiment [6], 101%.
As for `Cc1cc(C(NC(=O)CCCCCNc2cccc3c2C(=O)N(C2CCC(=O)NC2=O)C3=O)c2cccnc2)c(O)c2ncccc12` (stereo unspecified), the growth in experiment [1] was -30.8% (active); in experiment [2], 30.7%; in experiment [3] it was 13.3%; in experiment [4] it was 24.8%; in experiment [5], 2.27% (active); in experiment [6], 17.6%.
For `O=C(O)CCCCCN1C(=O)/C(=C/c2ccc(O)c(O)c2)SC1=S`, the growth in experiment [1] was 101%; in experiment [2], 103%; in experiment [3], 111%; in experiment [4], 105%; in experiment [5], 115%; in experiment [6] it was 105%.
Regarding `CS(=O)(=O)c1ccc(-c2nc3ccccn3c2-c2nc3ccc([N+](=O)[O-])cc3[nH]2)cc1`, the growth was 122% in experiment [1]; 94.5% in experiment [2]; 93.2% in experiment [3]; 97% in experiment [4]; 105% in experiment [5]; 93.8% in experiment [6].
Take `COc1cc(/C=C/C(=O)c2cc(OC)c(OC)c(OC)c2)ccc1OCc1ccccc1`: the growth is 32% in experiment [1]; 45.9% in experiment [2]; 13.2% in experiment [3]; 6.71% (active) in experiment [4]; 44.6% in experiment [5]; 11.3% in experiment [6].
On to `COc1cc(-c2nc3ccc(-c4nnc(SCC(=O)Nc5ccc(C(C)=O)cc5)o4)cc3[nH]2)cc(OC)c1OC`, for which the growth in experiment [1] is 108%; in experiment [2] it was 108%; in experiment [3] it was 101%; in experiment [4], 106%; in experiment [5], 112%; in experiment [6], 101%.
As to `N[C@@H](Cc1cn(-c2c3ccccc3nc3ccccc23)nn1)C(=O)O`, the growth in experiment [1] is 117%; in experiment [2], 104%; in experiment [7] it was 73.9%; in experiment [4], 106%; in experiment [5], 117%.
Take `Cc1cc2nc3c4cc(Cl)ccc4n(CC(=S)NCCN(C)C)c3nc2cc1C`: the growth in experiment [1] is 75%; in experiment [2] it was -92.4% (active); in experiment [3], -91.4% (active); in experiment [4] it was -94.2% (active); in experiment [5], -82.9% (active); in experiment [6] it was -60.2% (active).
In the case of `Oc1c(Cl)cc(Cl)c2ccc(CN3CCCCC3)nc12`, the growth is 89.1% in experiment [1]; 42.1% in experiment [2]; 30.4% in experiment [3]; 21.3% in experiment [4]; 65% in experiment [5]; 30.7% in experiment [6].
As for `C#Cc1nc(C2=C(C)/C(=N/OCc3ccccc3)CC2)cs1`, the growth in experiment [1] was 58.1%; in experiment [2] it was 80.1%; in experiment [3], 85.6%; in experiment [4], 40.6%; in experiment [5], 99.8%; in experiment [6], 19.6%.
On to `O=C(CSc1nccc(=O)[nH]1)Nc1ccc(-c2nc3ccccc3[nH]2)cc1`, for which the growth in experiment [1] is 103%; in experiment [2], 111%; in experiment [3] it was 116%; in experiment [4], 106%; in experiment [5] it was 116%; in experiment [6] it was 86.3%.
With `CCC/C=C/C=C/C(=O)N[C@@H](Cc1cc(F)cc(F)c1)C(=O)N[C@@H]1C(=O)N2CCC[C@H]2C(=O)N2CCCC[C@H]2C(=O)N[C@@H](C)C(=O)N2C[C@H](C)C[C@H]2C(=O)O[C@H]1C`, the growth in experiment [1] was 11.5%; in experiment [2] it was 17%; in experiment [3], 32.5%; in experiment [4], 13.4%; in experiment [5] it was 24.1%; in experiment [6], 33.3%.
For `C/C(=C(/c1ccc(Cl)cc1)c1ccc(OCCN)cc1)c1ccc(C)cc1`, the growth in experiment [1] is 117%; in experiment [2], 97.3%; in experiment [3], 93.5%; in experiment [4], 101%; in experiment [5] it was 111%; in experiment [6], 103%.
For `Nc1nc(N)c2c(n1)NC(c1ccc(F)cc1)CC(c1ccc(Nc3nc(NCCO)nc(Nc4ccc(Cl)cc4)n3)cc1)=N2` (stereo unspecified), the growth was 42.7% in experiment [1]; -71.4% (active) in experiment [2]; -52.8% (active) in experiment [3]; -67.4% (active) in experiment [4]; -80.4% (active) in experiment [5]; -16.9% (active) in experiment [6].
In the case of `COC1CCN(Cc2ccc3c(NNC(=O)c4cnccn4)nc4cc(F)ccc4n23)C1` (stereo unspecified), the growth was 51.7% in experiment [1]; 37.2% in experiment [2]; 24% in experiment [3]; 4.53% (active) in experiment [4]; 59.9% in experiment [5]; 22.6% in experiment [6].
On to `C#C[C@]1(O)CC[C@H]2[C@@H]3CC=C4c5sc(-c6ccc(F)cn6)nc5CC[C@]4(C)[C@H]3CC[C@@]21C`, for which the growth in experiment [1] is 7.85% (active); in experiment [2], 18.1%; in experiment [3], 16.1%; in experiment [4], 18.1%; in experiment [5], 65.1%; in experiment [6], 13.9%.
For the compound `CCCC(=O)NC(c1ccc2c(c1)OC(F)(F)O2)c1cc(C)c2cccnc2c1O` (stereo unspecified), the growth in experiment [1] was 37.9%; in experiment [2], 22.9%; in experiment [3], 30.3%; in experiment [4] it was 26.2%; in experiment [5], 53.3%; in experiment [6], 21.4%.
For the compound `Cc1ccc(CNS(=O)(=O)/N=C2\NC(=O)NC2=C(Cl)Cl)cc1`, the growth was -8.68% (active) in experiment [1]; 47.7% in experiment [2]; 32.4% in experiment [3]; 17.2% in experiment [7]; 9.17% (active) in experiment [4]; 24% in experiment [6].
For `O=c1/c(=C\c2ccc(-c3ccccc3)o2)sc2nc(-c3ccccc3)nn12`, the growth was 119% in experiment [1]; 101% in experiment [2]; 104% in experiment [3]; 103% in experiment [4]; 113% in experiment [5].
With `CS(=O)(=O)c1ccc(-c2nc3ccccn3c2/C=N/Nc2nc(-c3ccc(Br)cc3)cs2)cc1`, the growth in experiment [1] is 114%; in experiment [2], 97.2%; in experiment [3], 98.2%; in experiment [4], 101%; in experiment [5], 120%; in experiment [6] it was 101%.
Turning to `CC(C)Sc1nc(Nc2ccc(S(N)(=O)=O)cc2)c(C#N)c(-c2ccc(F)cc2)n1`, the growth in experiment [1] was 53.3%; in experiment [2], 49.9%; in experiment [3], 24.3%; in experiment [7], 31.6%; in experiment [5], 58.8%; in experiment [6] it was 48.8%.
With `Cc1cccc2sc(/N=C(\N)C(Br)Br)nc12`, the growth in experiment [1] was 30.2%; in experiment [2], 12.3%; in experiment [7], -13.3% (active); in experiment [4], -29.1% (active); in experiment [5], 4.99% (active); in experiment [6] it was 9.77% (active).

Values taken from PubChem BioAssay (NCI).
